Many of the other results were omitted from the sample, so hits are more common in it than they were.
Dicer inh = blocks human Dicer maturation of pre-miR-21. Q9UPY3. z-score at 25 µM. cat-ELCCA pre-miR-21 Dicer processing, chemiluminescence; active compounds read high. AID 1347074. hit rate 6% among 47,000; in the data active = z-score above about 3, passing the limit was not always enough;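 note: higher signal means more uncleaved substrate so more Dicer inhibition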
A number is an active result; n = inactive.

SMILES | Dicer inh
CSc1ccc([N+](=O)[O-])cc1C(C)=O | n
Nc1ccc(-c2nc3c(ccc4ccccc43)[nH]2)cc1 | 23
COc1ccc(C2OCC3(COC(C)=O)C(C)C=C(C)C2C3C)cc1 (stereo unspecified) | n
COCc1cc(=O)[nH]c(SCC(=O)c2ccc(-c3ccccc3)cc2)n1 | n
Fc1c(CN2CCOCC2)cccc1CN1CCOCC1 | n
O=C(NNS(=O)(=O)c1ccc(-c2ccccn2)s1)Nc1cccc(Cl)c1 | 4
Cc1ccccc1S(=O)(=O)Nc1ccc2oc3c(c2c1)CCCC3 | 3.9
CSC(SC)=C(C#N)C(=O)c1cccc(C(F)(F)F)c1 | 5.1
CCOC(=O)N1c2ccccc2Sc2ccccc21 | n
O=C(c1nc2ncccn2n1)N1CCc2ccccc2C1 | n
CCOC(=O)c1cc2c(N)c(C(=O)OCC)sc2nc1C | n
CCn1ccc(C(=O)Nc2nccs2)n1 | n
CN(C)CC1CCc2c(c3ccccc3n2C)C1=O (stereo unspecified) | n
CSc1nc(C)c(CC2CC2)c(=O)[nH]1 | n
CC(C)(C)c1ccc(Oc2coc3cc(O)ccc3c2=O)cc1 | n
Cc1c(Cc2ccc(Cl)cc2)c(NCCCn2ccnc2)n2c(nc3ccccc32)c1C#N | 4.4
Cc1cccc(Nc2nc(-c3c(C)nc4ccccn34)cs2)c1 | 4.62
Cc1sc2c(c1C)C(=O)/C(=C\Nc1cccnc1)S(=O)(=O)N2C | n
CC(C)CCn1c(C2CC(=O)N(c3ccccc3)C2)nc2ccccc21 (stereo unspecified) | 3.7
O=C1C(Oc2ccccc2)C(c2ccc(F)cc2)N1Cc1ccc2c(c1)OCO2 (stereo unspecified) | n
Cc1ccc(C)c(S(=O)(=O)Nc2ccc3oc(C)c(C(=O)O)c3c2)c1 | n
O=C1c2ccccc2S(=O)(=O)N1Cc1cccc2ccccc12 | n
COc1ccc2c(c1)CCC(/C=N/O)=C2Cl | n
CN(C)S(=O)(=O)c1ccc(-c2cc(C(F)(F)F)on2)s1 | n
Cc1ccccc1OCc1nc(C#N)c(NCCCn2ccnc2)o1 | n
SMILES | Dicer inh
O=C1OC(c2ccccc2)=N/C1=C/c1cccs1 | n
Cn1c(=O)c2c(ncn2CC(=O)Nc2ccc(F)c(Cl)c2)n(C)c1=O | n
CCCCCCC#Cc1cncc(C(=O)NN)c1 | n
O=C(Nc1ccc2ccccc2n1)Nc1ccccc1F | n
COc1cc(C2C(C#N)=C(C)NC3=C2C(=O)CC(c2ccc(Cl)cc2)C3)ccc1OC(C)=O (stereo unspecified) | n
S=C(Nc1ccccc1Cl)N1CCCc2ccccc21 | 3.8
Cc1cccc(Nc2nc(=O)[nH]nc2C)c1C | n
O=C(/C=C/c1cccs1)NC(=S)Nc1ccccc1Cl | n
CN(C(=O)c1cnccc1C(F)(F)F)c1nc2cc(Cl)ccc2s1 | n
CNC(=O)c1c(C)csc1NC(=O)C(F)(F)F | n
COC(=O)c1sc(C(C)(C)C)cc1NS(=O)(=O)c1ccc(OC)cc1 | n
COc1ccc(NC(=S)Nc2cc3c(c(N)c2C)C(C)(C)CC3(C)C)cc1 | n
COC(=O)c1c(NC(=O)c2c(OC)cccc2OC)sc2c1CCC2 | n
CC1(C)CC(=O)C=C(Nc2ccc(F)cc2)C1 | n
CN(CCOC(=O)c1cccs1)C(C)(C)C | n
CC(=O)Oc1ccc2c(C)cc(=O)oc2c1 | n
O=C(c1cc2n(n1)C(C(F)(F)F)CC(c1ccco1)N2)N1CCN(c2ccccn2)CC1 (stereo unspecified) | n
O=C(Nc1ccc(Cl)cc1)n1nccc1C(c1ccccc1)c1ccccc1 | n
C=CCN1C(=O)C(O)(CC(=O)c2ccccc2OC)c2ccccc21 (stereo unspecified) | n
CCOC(=O)CCC(=O)c1c(C)oc2ccc(OC)cc12 | 3.1
O=C(NCc1cccs1)c1nc2ncccn2n1 | n
Cc1onc(-c2ccccc2)c1-c1csc(Nc2ccc(Cl)cc2)n1 | n
O=C1CC(c2ccc3c(c2)OCO3)c2c(-c3ccccc3)nn(-c3ccccc3)c2N1 (stereo unspecified) | n
FC(F)(F)c1ccc(CSc2ncc(C(F)(F)F)cc2C(F)(F)F)cc1 | n
c1ccc(-c2noc(CSc3nnc(-c4ccco4)n3-c3ccccc3)n2)cc1 | n
SMILES | Dicer inh
O=C1CC(SCc2ccc(Cl)cc2)C(=O)N1c1ccccc1 (stereo unspecified) | n
C=CCN1C(=O)CN2c3ccccc3C(C)(C)C12C (stereo unspecified) | n
Cc1ccc(N=Cc2c(C)[nH]n(-c3ccc(C)cc3)c2=O)cc1 | 4
Cc1nnc(SCc2nc(-c3ccc(Cl)cc3)no2)n1-c1ccccc1 | n
Cc1cc(NS(=O)(=O)c2ccc(NS(=O)(=O)c3cc(C)c(Cl)cc3Cl)cc2)no1 | n
O=C(NCc1ccc(S(=O)(=O)NCc2cc(F)cc3c2OCOC3)s1)c1ccc(Cl)cc1 | n
CCCCc1c(C)nc(N)[nH]c1=O | n
Cc1cccc2[nH]c(-c3ccc(N)cc3)nc12 | 6.8
CCCCCc1ccc(C(=O)NCc2cccs2)cc1 | n
CC1(C)CCc2cc(/C=N/O)ccc2O1 | n
CCOC(=O)C1=C(C)N=C2SC(C)C(=O)N2C1c1ccccc1Cl (stereo unspecified) | n
C=CCn1c(SCc2ccc(F)cc2)nc2sc3c(c2c1=O)CCC(C)C3 (stereo unspecified) | n
C/C(=N\O)c1cc2cc([N+](=O)[O-])ccc2o1 | n
COCCCN1C(=O)C(=O)/C(=C(\O)c2ccccc2)C12C(=O)N(C)c1ccccc12 (stereo unspecified) | 3.9
O=C(O)CNS(=O)(=O)c1ccc2[nH]c(=O)[nH]c2c1 | n
COc1ccc(Nc2c3c4c(c(Br)ccc4n(C)c2=O)C(=O)c2ccccc2-3)cc1 | n
CCn1c[n+](CC(O)COc2ccc(OC)cc2)c2cc(C)c(C)cc21 (stereo unspecified) | n
CN1C(=O)C(O)(CC(=O)c2ccc3c(c2)OCO3)c2ccccc21 (stereo unspecified) | n
CC1=CC(C)(C)Nc2ccc(OC(=O)c3ccc(Cl)cc3)cc21 | n
O=C1Nc2ccccc2/C1=C/c1cnc(-c2ccccc2)[nH]1 | 3.3
CC(C)CC(NCc1ccccc1O)C(=O)O (stereo unspecified) | n
CS/C(NCc1ccco1)=C(/C#N)S(=O)(=O)c1ccc(Cl)cc1 | n
c1ccc(-c2cnn3cc(-c4ccc(OCCN5CCOCC5)cc4)cnc23)cc1 | n
CC(C)C(NC(=O)OCC1c2ccccc2-c2ccccc21)C(=O)O (stereo unspecified) | n
N#C/C(=C\N1CCc2ccccc21)S(=O)(=O)c1ccc(Cl)cc1 | n
SMILES | Dicer inh
O=C(CSc1nc2ccccc2nc1N1CCCCC1)N1CCN(c2ccccc2)CC1 | 4.9
O=C(Nc1ccc(Cl)cc1)c1cncc(C#Cc2ccccc2)c1 | n
Nc1ccc(CCc2nc3cc(N)ccc3o2)cc1 | 3.87
CCOC(=O)c1cnc(NNC(=O)c2ccc(F)cc2)nc1C(F)(F)F | n
CCN(CCS(=O)(=O)c1ccc(Cl)cc1)C(=O)Nc1ccccc1 | 3.32
Cc1onc(-c2c(Cl)cccc2Cl)c1NC(=O)NNc1cc(Cl)ccc1Cl | n
c1ccc2c(CC3=NCCN3)cccc2c1 | n
O=C1CC(Nc2ccc(F)cc2)C(=O)N1c1ccc(N2CCCCC2)cc1 (stereo unspecified) | n
O=C(CSc1nc2ccccc2nc1N1CCOCC1)NCC1CCCO1 (stereo unspecified) | 3
